Reference: PubChem BioAssay (NCI)
About 79,000 compounds went through this panel and 15% of them were active in at least one assay; those are over-represented in the sample as a whole. Rule as the data show it: active = growth inhibition above about 70%; inactive = the rest.

Tests used:
[1] = NCI Yeast Anticancer Drug Screen. Data for the rad50 strain (AID 155);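 also: 0% = growth of vehicle-only cultures of the same strain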; details: S. cerevisiae rad50 strain growth inhibition; at 50.0 µM; active compounds read high
In short: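 Cells are treated with compound, grown, and their growth is then scored against vehicle-only cultures of the same repair-deficient yeast strain.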

[2] = NCI Yeast Anticancer Drug Screen. Data for the mec2-1 strain (AID 157); details: S. cerevisiae mec2-1 strain, at 50.0 µM, active compounds read high
In short: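 Compounds were applied to mec2-1 yeast cells. Their growth was then compared with that of vehicle-treated cultures to give growth inhibition.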

[3] = NCI Yeast Anticancer Drug Screen. Data for the sgs1 mgt1 strain (AID 161);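 also: 0% = growth of cultures given vehicle only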; details: S. cerevisiae sgs1 mgt1 strain, at 50.0 µM, active compounds read high
In short: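 Yeast cells carrying a defined DNA-repair defect were exposed to test compounds. Growth inhibition was measured relative to vehicle-treated controls.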

[4] = NCI Yeast Anticancer Drug Screen. Data for the cln2 rad14 strain (AID 165);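 also: 0% = growth equal to vehicle treated cultures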; details: S. cerevisiae cln2 rad14 strain, at 50.0 µM, active compounds read high
In short: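 Strain: cln2 rad14 yeast, altered in cell cycle control and DNA damage repair. Read-out: growth inhibition vs vehicle.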

[5] = NCI Yeast Anticancer Drug Screen. Data for the bub3 strain (AID 167); details: S. cerevisiae bub3 mutant strain, at 50.0 µM, active compounds read high
In short: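 Part of a panel of yeast mutants defective in DNA damage repair or cell cycle regulation. Each strain is grown with compound, and inhibition is calculated relative to solvent-treated cultures.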

[6] = NCI Yeast Anticancer Drug Screen. Data for the mlh1 rad18 strain (AID 175); details: S. cerevisiae mlh1 rad18 strain growth inhibition; at 50.0 µM; active compounds read high
In short: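 A repair-deficient yeast strain is exposed to test compound, and growth is scored relative to vehicle-treated controls.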

Measured: growth inhibition

C/C=C/c1ccc(OCC)c(OC)c1
inactive: [1] 24.4% | [2] 6.25% | [3] 12.3% | [4] -8.8% | [5] -17.2% | [6] 16.3%

CCNN(CC)C(N)=O
inactive: [1] 5.2% | [2] -5% | [3] 0.4% | [4] 7.6% | [5] -13.2% | [6] -1.25%

OC1(c2ccccc2)CC2C=CC1C2 (configuration not stated)
inactive: [1] -5.9% | [2] 8.2% | [3] 8.05% | [4] 17.2% | [5] 15.3% | [6] 5.15%

Clc1ccc2cc3ccccc3cc2c1
inactive: [1] -16.7% | [2] 2.5% | [3] -3.95% | [4] -16.4% | [5] 5.8% | [6] -21%

Cn1nc(C(F)(F)C(F)(F)C(F)(F)F)nc1C(F)(F)C(F)(F)C(F)(F)F
inactive: [1] 12.6% | [2] 3.6% | [3] 4.45% | [4] -3.75% | [5] -2.15% | [6] 10.6%

C=C1C(=O)OC2CCC(O)C12 (configuration not stated)
inactive: [1] 6.95% | [2] 5.15% | [3] 1.2% | [4] -30.6% | [5] -1.2% | [6] 11.7%

CC1=C(C)C2(C)C(C)C2(C)C1C (configuration not stated)
inactive: [1] -5.8% | [2] -13.3% | [3] 17.9% | [4] 20.6% | [5] 35% | [6] -1.7%

CNC1NC(=O)c2ccccc2N1Cc1ccc(F)cc1 (configuration not stated)
inactive: [1] 5.7% | [2] 4.5% | [3] -23.1% | [4] -19.6% | [5] -12.1% | [6] -4.25%

COc1cc2cc3c4cc(OC)c(OC)cc4cc[n+]3cc2cc1OC
inactive: [1] -4.5% | [2] -54.5% | [3] -2.8% | [4] -12.3% | [5] -15.8% | [6] -68%

O=C(O)C(=Cc1ccc(Br)cc1)C(=O)O
inactive: [1] 41.5% | [2] -25.8% | [3] 13.5% | [4] 20.8% | [5] 23.1% | [6] 31.9%

CCOC(=O)c1nnc2cc(-c3ccccc3)nn2c1C
inactive: [1] 6.65% | [2] 0.6% | [3] 18.1% | [4] 25.4% | [5] 41.4% | [6] 28.6%

O=C(O)c1cccc(S(=O)(=O)NN2C(=O)CSC2c2ccccc2)c1 (configuration not stated)
inactive: [1] -22.4% | [2] -18.5% | [3] 5.55% | [4] 4.45% | [5] 3.7% | [6] -11.3%

CN(C)C1=C(c2ccccc2)C(=O)C(c2ccccc2)=C1c1ccccc1
inactive: [1] 39.8% | [2] 3.25% | [3] 22.1% | [4] -32.3% | [5] 7.05% | [6] 13.3%

COc1cc2c(c(C3(O)C(=O)N(C)c4ccccc43)c1OC)OCO2 (configuration not stated)
inactive: [1] 1.95% | [2] -12.4% | [3] 12.8% | [4] -53.1% | [5] -52.6% | [6] 4.9%

CC(O)CN1CNC(=S)NC1 (configuration not stated)
inactive: [1] -3.8% | [2] -39.3% | [3] -3.55% | [4] 8.75% | [5] -16.2% | [6] -7.25%

[Cl][Pt+2][Cl].[NH-]CC(O)c1ccc2oc3ccccc3c2c1.[NH-]CC(O)c1ccc2oc3ccccc3c2c1 (configuration not stated)
inactive: [1] -23.3% | [2] -11.2% | [3] -30.6% | [4] -21.1% | [5] 7.35% | [6] 17.6%

COc1cc(C2=N/C(=C\c3cc(Cl)cc(Cl)c3O)C(=O)O2)cc(OC)c1OC
inactive: [1] -33.7% | [2] -23.6% | [3] 2.85% | [4] -12.6% | [5] -2.9% | [6] -2.8%

CCOC1=C2C(C)(CCC3[C@@]4(C)C=CC(=O)C(C)(C)C4CC(O)[C@@]23C)C(c2ccoc2)C1=O (some centres not stated)
inactive: [1] 54% | [2] 31% | [3] 45.5% | [4] 45.3% | [5] 20.1% | [6] 30.8%

[Br][Pt+2][Br].[NH-]c1cccc(F)c1.[NH-]c1cccc(F)c1
inactive: [1] 50.9% | [2] 11.4% | [3] 39.4% | [4] 6.4% | [5] 5.65% | [6] 46.3%

CC1=CC(C)(C)N=C2SC(c3ccc(N)cc3)=NN12
inactive: [1] 25% | [2] 1.7% | [3] 3.55% | [4] 5.9% | [5] 18.5% | [6] 28.4%

O=C(Nc1ccc(Cl)cc1)Nc1ccc(Cl)nn1
inactive: [1] -29.2% | [2] 7.85% | [3] -10.1% | [4] -39.8% | [5] -6.8% | [6] -1.85%

Clc1ccccc1/C=N/N=C/c1ccccc1Cl
inactive: [1] 5.65% | [2] -3.95% | [3] -9.05% | [4] -21.9% | [5] 1.7% | [6] 4.9%

CCOc1ccc(NC(=O)CC2SC(=Nc3ccc(C)cc3C)NC2=O)cc1 (configuration not stated)
inactive: [1] 12.6% | [2] 24.5% | [3] 33.3% | [4] 44.3% | [5] 39.4% | [6] 28.8%

Cc1c([N+](=O)[O-])cc(C(C)(C)C)c(OC(=S)N(C)C)c1[N+](=O)[O-]
inactive: [1] 26.9% | [2] 23.4% | [3] -1.75% | [4] 18% | [5] 14.7% | [6] 0.7%

CCCCCCC(N)(CCCCCC)C(=O)Nn1c(C)ccc1C
inactive: [1] 45% | [2] 13.1% | [3] 9.8% | [4] -20.6% | [5] 4.25% | [6] 31.2%

OC1=CC(=S)NC2CCCCC12 (configuration not stated)
inactive: [1] 32.2% | [2] 18.2% | [3] 45% | [4] 35.9% | [5] 29.4% | [6] 49.8%

CCOC(=O)C1=C(C(=O)c2ccccc2)C(c2ccc([N+](=O)[O-])cc2)C(C(=O)c2ccccc2)=C(C(=O)OCC)N1
inactive: [1] -6.5% | [2] 1.6% | [3] -4% | [4] 14.2% | [5] -10.9% | [6] 7.5%

CC(=O)N1CCCCCC1=O
inactive: [1] -30.3% | [2] -16.9% | [3] 25.4% | [4] -7.55% | [5] 1.95% | [6] -26.8%

Nc1c(Cl)cccc1C(=O)c1ccccc1C(=O)O
inactive: [1] -9.8% | [2] 4.8% | [3] 5.4% | [4] -14.8% | [5] 1% | [6] -3.15%

CS/C(=C\c1ccc2cc(C)ccc2[n+]1C)N1CCOCC1
inactive: [1] 7.25% | [2] -3.85% | [3] -16% | [4] -2.05% | [5] -45.6% | [6] -56.5%

Nc1nc(N)c2nc3c(nc2n1)C(=O)N(c1ccc(C(=O)O)cc1)C3
inactive: [1] 1.55% | [2] 34.9% | [3] 27.9% | [4] -2.8% | [5] 32.1% | [6] 23.2%

O=C1C=Cn2cc(-c3ccccc3)c(-c3ccccc3)c21
inactive: [1] -13.3% | [2] -10.3% | [3] -14% | [4] 19.9% | [5] -18.1% | [6] -9.2%

COc1ccc(N2C(=O)CC(c3cc(OC)c(OC)c(OC)c3)CC2=O)cc1
inactive: [1] -3.7% | [2] -20.5% | [3] 10.4% | [4] 3.1% | [5] 8.25% | [6] -2.75%

C/C=C(\C)C(C#N)(CCCC)C(=O)OCC (configuration not stated)
inactive: [1] 0.3% | [2] -17.2% | [3] -6.35% | [4] -14.7% | [5] -25.4% | [6] -24.2%

CN(Cc1ccccc1)C(=O)c1ccc(Cl)cc1
inactive: [1] -1.35% | [2] 3.75% | [3] 6.25% | [4] 0.6% | [5] 1.25% | [6] -0.1%

CC(=O)CC(=O)NCc1cccc(C)n1
inactive: [1] 38.1% | [2] 24.6% | [3] 28.6% | [4] -8.15% | [5] 20.9% | [6] 24.1%

CCOC(=O)c1c(-c2ccc(OC)cc2)c(C#N)c(=S)n(C2OC(CO)C(O)C(O)C2O)c1C (configuration not stated)
inactive: [1] 17.7% | [2] -9.5% | [3] 3.05% | [4] 6.3% | [5] 22.4% | [6] 10.1%
